The values below come from PubChem BioAssay (NCI).

The panel holds about 83,000 compounds, 20% with a hit somewhere; the sample as a whole holds those more often.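 How to read the values: 0–100, growth inhibition (40 = 60% inhibited); 0, no net growth; -100 to 0, cell death (-40 = 40% of starting cells died; -100 = all dead).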 Unmarked numbers belong to inactive results. Active and inactive are the calls of the source. The calls were made as follows: active = growth percent below 10; inactive = the rest.

Among the test systems are SR leukemia; RPMI-8226 leukemia; OVCAR-8 ovarian; OVCAR-5 ovarian; OVCAR-4 ovarian; SK-OV-3 ovarian; IGROV1 ovarian; OVCAR-3 ovarian; HS 578T breast; NCI/ADR-RES ovarian; T-47D breast; BT-549 breast; MDA-MB-435 melanoma; SW-620 colon; MCF7 breast; HCT-116 colon; KM12 colon; HCC-2998 colon.
Assay in all cases: NCI-60 one-dose screen, 48 h (100 = growth as untreated, 0 = no growth, -100 = all killed)
What all share (conditions): 10 µM unless noted

With `COc1cnc2c(c1)C(=O)c1c-2n(CCCBr)c(=O)c2cc([N+](=O)[O-])ccc12`, the growth in the experiment with SR leukemia is 7.47% (active); in the experiment on RPMI-8226 leukemia, -12.9% (active); in the experiment with OVCAR-8 ovarian, 2.09% (active); with OVCAR-5 ovarian, 5.53% (active); with OVCAR-4 ovarian it was 5.15% (active); in the experiment on SK-OV-3 ovarian, 8.4% (active). Besides, the growth in the experiment on IGROV1 ovarian was 2.21% (active); in the experiment with OVCAR-3 ovarian, -44.1% (active); in the experiment on HS 578T breast it was 36.9%; in the experiment on NCI/ADR-RES ovarian, 11.6%; with T-47D breast it was 2.87% (active); with BT-549 breast it was 25.5%. Also, the growth was 11.4% in the experiment on MDA-MB-435 melanoma; 12.1% with SW-620 colon; 1.77% (active) in the experiment on MCF7 breast; -24.8% (active) in the experiment on HCT-116 colon; 1.44% (active) in the experiment with KM12 colon.

With `COc1ccc(/C=C2\N=C3SC=C(N)N3C2=O)cc1`, the growth in the experiment on SR leukemia was -21.3% (active); in the experiment on RPMI-8226 leukemia, -28.8% (active); with OVCAR-8 ovarian it was 35.7%; in the experiment on OVCAR-5 ovarian, 59.9%; in the experiment on OVCAR-4 ovarian, 21.5%; with SK-OV-3 ovarian, 45.6%. Moreover, the growth is 9.81% (active) in the experiment with IGROV1 ovarian; 24.2% in the experiment with OVCAR-3 ovarian; 50.4% in the experiment on HS 578T breast; 42.3% in the experiment on NCI/ADR-RES ovarian; 9.75% (active) in the experiment with T-47D breast; 11.8% in the experiment with BT-549 breast. For the same molecule, the growth in the experiment on MDA-MB-435 melanoma was 9.59% (active); in the experiment with SW-620 colon it was 21.9%; with MCF7 breast, 13.4%; in the experiment with HCT-116 colon, -6.91% (active); in the experiment on KM12 colon it was 46.9%.

As for `COCCCNc1nc(NC(=O)c2ccc(F)cc2C)cc(-c2cccnc2)n1`, the growth in the experiment with SR leukemia was 110%; in the experiment on RPMI-8226 leukemia, 90.2%; with OVCAR-8 ovarian it was 91.6%; with OVCAR-5 ovarian it was 106%; with OVCAR-4 ovarian, 117%; in the experiment on SK-OV-3 ovarian, 108%. The growth was 109% in the experiment on IGROV1 ovarian; 106% in the experiment on OVCAR-3 ovarian; 94% in the experiment on HS 578T breast; 94.2% in the experiment with NCI/ADR-RES ovarian; 89.4% in the experiment with T-47D breast; 103% with BT-549 breast. Further, the growth was 103% in the experiment on MDA-MB-435 melanoma; 109% in the experiment with SW-620 colon; 101% in the experiment on HCT-116 colon; 103% in the experiment with HCC-2998 colon; 104% in the experiment on KM12 colon.

On to `CSc1nc2sc3c(c2c(=O)n1-c1ccc(C(C)C)cc1)CCC(=O)C3`, for which the growth with SR leukemia is -11.7% (active); with RPMI-8226 leukemia it was -29.9% (active); with OVCAR-8 ovarian, 4.63% (active); with OVCAR-5 ovarian, 6.13% (active); in the experiment on OVCAR-4 ovarian it was 14.5%; in the experiment on SK-OV-3 ovarian it was 35.6%. The growth in the experiment on IGROV1 ovarian is -6.1% (active); in the experiment with OVCAR-3 ovarian, -27.4% (active); in the experiment on HS 578T breast it was 2.67% (active); in the experiment with NCI/ADR-RES ovarian it was -11.1% (active); in the experiment with T-47D breast, -48.3% (active); with BT-549 breast it was 3.97% (active). For the same molecule, the growth in the experiment with MDA-MB-435 melanoma is -6.88% (active); in the experiment with SW-620 colon, -30.3% (active); in the experiment on MCF7 breast, 16%; with HCT-116 colon, 2.14% (active); in the experiment with KM12 colon it was -42% (active).

Consider `COc1ccc2nc3cc(Cl)ccc3c(NCCNCC(O)CO)c2c1` (stereo not drawn), for which the growth in the experiment on SR leukemia was 6.64% (active); with RPMI-8226 leukemia, 20.6%; with OVCAR-8 ovarian, 23.3%; with OVCAR-5 ovarian, 30.7%; with OVCAR-4 ovarian, 30.5%; in the experiment on SK-OV-3 ovarian it was 32.4%. In addition, the growth was 19.8% with IGROV1 ovarian; 26.2% in the experiment with OVCAR-3 ovarian; 49.6% in the experiment with HS 578T breast; 87.7% in the experiment on NCI/ADR-RES ovarian; 21.7% in the experiment on T-47D breast; 44.3% with BT-549 breast. Further, the growth was 28.3% in the experiment with MDA-MB-435 melanoma; 15.2% in the experiment with SW-620 colon; 9.6% (active) with HCT-116 colon; 44.8% with HCC-2998 colon; 20.7% in the experiment on KM12 colon.

Turning to `CC1CN(Cc2ccco2)C(=S)N(c2ccccc2)C1=O` (stereo not drawn), the growth in the experiment on SR leukemia is 91.2%; with RPMI-8226 leukemia it was 88.1%; with OVCAR-8 ovarian, 104%; in the experiment on OVCAR-5 ovarian, 105%; with OVCAR-4 ovarian it was 97%; in the experiment with SK-OV-3 ovarian, 105%. Also, the growth in the experiment with IGROV1 ovarian was 106%; in the experiment on OVCAR-3 ovarian, 106%; with HS 578T breast it was 101%; in the experiment on NCI/ADR-RES ovarian, 108%; in the experiment on T-47D breast, 83.1%; with BT-549 breast it was 94.6%. Further, the growth with MDA-MB-435 melanoma was 100%; with SW-620 colon, 102%; in the experiment on HCT-116 colon, 88.9%; with HCC-2998 colon, 113%; in the experiment on KM12 colon it was 99.9%.

On to `CCCCCC(=O)Oc1ccc(/C(=C(\C)c2ccccc2)c2ccc(OCCN(CC)CC)cc2)cc1`, for which the growth in the experiment with SR leukemia was 17.7%; in the experiment with RPMI-8226 leukemia, 46.5%; with OVCAR-8 ovarian it was 81.9%; with OVCAR-5 ovarian, 87.6%; in the experiment on OVCAR-4 ovarian, 84%; with SK-OV-3 ovarian, 75.2%. The growth is 75.9% in the experiment on IGROV1 ovarian; 86.6% with OVCAR-3 ovarian; 35.6% in the experiment on HS 578T breast; 74.2% with NCI/ADR-RES ovarian; 39% with T-47D breast; 72.7% in the experiment on BT-549 breast. In addition, the growth in the experiment with MDA-MB-435 melanoma was 70.3%; in the experiment with SW-620 colon it was 70.8%; with MCF7 breast it was 29.6%; with HCT-116 colon, 50.7%; with KM12 colon, 62%.

Consider `COc1c2ccccc2c(OC)c2[nH]c(=O)ccc12`, for which the growth in the experiment on SR leukemia is 22.2%; in the experiment on RPMI-8226 leukemia, 55.2%; with OVCAR-8 ovarian, 87%; in the experiment on OVCAR-5 ovarian, 75.4%; in the experiment with OVCAR-4 ovarian, 60.4%; in the experiment with SK-OV-3 ovarian, 92.6%. In addition, the growth in the experiment on IGROV1 ovarian was 81.5%; in the experiment with OVCAR-3 ovarian it was 59.2%; in the experiment on HS 578T breast it was 32.8%; in the experiment with NCI/ADR-RES ovarian, 57.6%; in the experiment with T-47D breast, 67.8%; in the experiment on BT-549 breast, 26.7%. Further, the growth in the experiment on MDA-MB-435 melanoma was -67.2% (active); in the experiment on SW-620 colon, 61.7%; in the experiment on HCT-116 colon, 57.6%; with HCC-2998 colon, 81%; in the experiment on KM12 colon it was 36.2%.

For the molecule `COC(=O)C12C3C(=O)N(c4ccc(OC)cc4)C(=O)C3C(c3cn(-c4ccccc4)nc3C)N1[C@H](c1cn(-c3ccccc3)nc1C)[C@@H]1C(=O)N(c3ccc(OC)cc3)C(=O)[C@@H]12` (stereo partly drawn), the growth with SR leukemia is 91%; in the experiment on RPMI-8226 leukemia, 106%; with OVCAR-8 ovarian, 99%; in the experiment on OVCAR-5 ovarian, 103%; with OVCAR-4 ovarian, 108%; in the experiment with SK-OV-3 ovarian, 101%. In addition, the growth in the experiment with IGROV1 ovarian was 107%; with OVCAR-3 ovarian, 104%; in the experiment with HS 578T breast, 106%; in the experiment on NCI/ADR-RES ovarian, 97.4%; in the experiment on T-47D breast it was 102%; in the experiment on BT-549 breast it was 113%. The growth in the experiment with MDA-MB-435 melanoma is 102%; in the experiment with SW-620 colon it was 100%; with MCF7 breast it was 102%; with HCT-116 colon it was 104%; in the experiment on KM12 colon, 106%.
